PubChem BioAssay
Activity calls are given as the source filed them. How the calls were made is not given here.

experiment: P. aeruginosa biofilm formation inhibitors, primary screen, PAO1 strain, BacTiter-Glo luminescence, LB-PBS (AID 1144); conditions: 12 h, higher = more signal

z-score, inactive:
C[N+](C)(C)CCCCNC(=O)[C@H]1C[C@H]2C(=O)N3CCC[C@H]3C(=O)N2[C@H]1c1ccc(O)cc1 0.014
O=S(=O)(NCCCO)c1ccc(Br)cc1 -0.658
Cc1ccc(S(=O)(=O)N2CC(C(=O)O)=CCC2c2ccccc2)cc1 (stereo unspecified) -0.153
C=CCOC(=O)[C@H]1[C@@H]2C(=O)O[C@@H](c3ccccc3)[C@@H](c3ccccc3)N2[C@@H](c2ccc(OCCOC(=O)[C@@H]3C[C@@H]4C(=O)NCC(=O)N4[C@@H]3c3ccc(O)cc3)cc2)[C@]12C(=O)Nc1ccc(I)cc12 0.183
CC(=O)NCCCC[C@@H]1NC(=O)[C@@H]2C[C@H](C(=O)NCCCCCC[N+](C)(C)C)[C@H](c3cccc(OCCO)c3)N2C1=O -0.445
C/C=C/[C@H](CCn1cc([C@H](O)c2ccccc2)nn1)[Si](C)(C)c1ccc(OC)cc1 0.303
CCCNC(=O)[C@@]1(C)c2ccccc2C(=O)N(Cc2cc(C(F)(F)F)cc(C(F)(F)F)c2)[C@H]1c1ccc(CO)cc1 -0.889
C=C(CCCC)/C(=C/C[C@H](OC(C)=O)c1ccc(CO)o1)c1cc(C(=O)OC)ccc1OC -0.193
C=CCCN(CC#C[C@H]1Oc2ccccc2S(=O)(=O)N2CCC[C@@H]12)S(=O)(=O)c1ccc(C)cc1 0.592
CN1C(=O)C2C=CC(C(O)C(c3ccccc3)c3ccccc3)N(Nc3ccccc3)C2C1=O (stereo unspecified) -0.437
O=C1OCCC/C=C\[C@H]2OC34C=CCN(CCN5CCOCC5)C(=O)[C@H]3N(CCO)C(=O)[C@@H]4C12 (stereo partly specified) 0.145
COCCOC(=O)N1C(=O)[C@@]2(c3cc(C#CC4(O)CCCCCC4)ccc31)[C@H](c1ccc(O)cc1)N1[C@H](c3ccccc3)[C@H](c3ccccc3)OC(=O)[C@H]1[C@@H]2C(=O)N1CCc2cc(OC)c(OC)cc2C1 -1.73
COCCn1c(C(=O)N2CCCC2)cc2c1C[C@H]1CN(C(=O)c3ccccc3)[C@@](Cc3ccc(OC)cc3)(C(=O)OC)[C@@H]21 -0.2
Cc1cc(C)c(C(O)C2C=CC3C(=O)NC(=O)C3N2Nc2ccccn2)c(C)c1 (stereo unspecified) -0.644
CC(c1ccccc1)C(O)C1C=CC2C(=O)N(Cc3ccccc3)C(=O)C2N1n1cnnc1 (stereo unspecified) 0.144
O=C(NCC(O)CO)[C@@]1(Cc2ccccc2)N=C(c2ccc(OCCCO)cc2)O[C@H]1c1ccccc1 (stereo partly specified) -0.473
CC(c1ccccc1)C(O)C1C=CC2C(=O)N(c3ccccc3)C(=O)C2N1Nc1ccccc1F (stereo unspecified) -1.29
C=CC[C@@]1(C(=O)NCc2ccccc2)N=C(c2ccc(OCCCO)cc2)O[C@@H]1c1ccccc1CN=[N+]=[N-] -0.315
C=CCN1C(=O)[C@]2(Cc3ccccc31)N=C(c1ccc(OCCCO)cc1)O[C@@H]2c1ccccc1 -0.324
CCCCC(=O)N(Cc1ccccc1F)[C@@H]1CC(C(=O)NCCO)=C[C@H](Oc2c(I)cc(CO)cc2OC)[C@H]1O -0.43
Cc1c(NC(=O)/C(C#N)=C/C=C/c2ccccc2)c(=O)n(-c2ccccc2)n1C 0.374
CC(C)(C)OC(=O)CC[C@]1(C(=O)NCC(O)CO)N=C(c2ccc(OCCCO)cc2)O[C@H]1c1ccccc1CN=[N+]=[N-] (stereo partly specified) -1.35
CCCC[C@@H]1C[C@H]1[C@@H](NC(=O)c1ccco1)c1ccccc1 0.0548
NC(=O)NCC#Cc1ccc2c(c1)[C@]1(C(=O)N2)[C@H](c2ccccc2OCCO)N2[C@H](c3ccccc3)[C@H](c3ccccc3)OC(=O)[C@H]2[C@@H]1C(=O)N1CCCCCCC1 0.433
C=C(COC)C(=O)CC[C@H](OC(=O)c1cccnc1)c1ccccc1OCCO -0.201
C=C(C(=O)CC[C@@H](OC(=O)c1cccnc1)c1ccc(CO)o1)C(C)C 0.228
O=C1O[C@H](c2ccccc2)[C@H](c2ccccc2)N2[C@H]1[C@@H](C(=O)Nc1nc3ccccc3s1)[C@]1(C(=O)Nc3ccc(C#CC4=CCCCC4)cc31)[C@H]2c1ccc(OCCO)cc1 -0.711
COCCOC(=O)N1C(=O)[C@@]2(c3cc(C#Cc4ccc(OC)cc4)ccc31)[C@H](C(N)=O)[C@H]1C(=O)O[C@H](c3ccccc3)[C@H](c3ccccc3)N1[C@@H]2c1ccc(O)cc1 0.0989
CN1C(=O)C2C(C1=O)C1C=C(c3ccc(CO)cc3)C2C(C2CC2)N1Cc1sc2ccccc2c1Cl (stereo unspecified) 0.277
CC1CC/C=C\[C@H]2OC34C=CCN(Cn5nnc6ccccc65)C(=O)[C@H]3N(CCCO)C(=O)[C@@H]4C2C(=O)O1 (stereo partly specified) -0.281
O=P(NCC1(CC2(c3ccccc3)CO2)CC1)(c1ccccc1)c1ccccc1 (stereo unspecified) 0.318
CCOC(=O)C1=CC[C@@H](c2ccccc2)N(S(=O)(=O)c2ccc(C)cc2)[C@H]1c1ccc(C#N)cc1 0.742
COc1cc(NN2C(C(O)c3ccccc3)C=CC3C(=O)N(c4ccccc4)C(=O)C32)cc(OC)c1OC (stereo unspecified) -0.525
Cn1c2c(c3ccccc31)C(=O)C1NC2C=CC1(C)C(=O)OCc1ccccc1 (stereo unspecified) 0.908
Cc1ccc(S[C@]2(C(=O)NCCN3CCOCC3)CC(=O)N(C3CCCCC3)[C@@H]2c2ccc(CO)cc2)cc1 0.314
COCCOC(=O)N1C(=O)[C@@]2(c3cc(C#CC4=CCCCC4)ccc31)[C@H](c1ccc(OCCO)cc1)N1[C@H](c3ccccc3)[C@H](c3ccccc3)OC(=O)[C@H]1[C@@H]2C(=O)Nc1nc2ccccc2s1 -2.45
